{"source": "PubChem BioAssay AID618", "about": "(Sanford-Burnham Center for Chemical Genomics, 2007)", "note": "The whole screen tested about 87,000 compounds, of which about 540 (0.62%) were called active. No rule for the calls is given here. This excerpt belongs to a sample that is enriched for actives. Results with a measured potency or affinity are listed apart.", "data": [{"experiment": "inhibitors of MT1-MMP promoter transcription, cell-based, luciferase reporter, luminescence (AID 618);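 also: actives suppress MT1-MMP promoter-driven transcription so potencies describe inhibitors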", "settings": "MT1-MMP promoter luciferase reporter cells", "values": [{"compound": "c1ccc(-c2noc(-c3cccnc3)n2)nc1", "outcome": "inactive"}, {"compound": "CCn1c(=O)cc(SCC(=O)N2CCCCC2)c2ccccc21", "outcome": "inactive"}, {"compound": "Cc1cc2nc(NC3=NCN(CCCN4CCOCC4)CN3)nc(C)c2cc1C", "outcome": "inactive"}, {"compound": "COc1ccc(NC(=O)c2cccs2)cc1", "outcome": "inactive"}, {"compound": "O=C(CSc1ccccc1)Nc1cccnc1", "outcome": "inactive"}, {"compound": "Cc1ccc(C(=O)/C=C/Nc2ccccn2)cc1", "outcome": "active"}, {"compound": "CSc1cc(-c2ccccc2)n(Cc2ccccc2Cl)c(=O)c1C#N", "outcome": "active"}, {"compound": "COc1ccc2c(CC(=O)OCC(=O)c3ccc(F)cc3)coc2c1", "outcome": "inactive"}, {"compound": "CCCNC(=O)c1oc2ccc3c(c2c1C)C(=O)CC(C)(C)O3", "outcome": "inactive"}, {"compound": "COC(=O)c1ccc(OC(=O)c2ccc(OC)c(OC)c2)c(OC)c1", "outcome": "inactive"}, {"compound": "COCCNC(=O)CNS(=O)(=O)c1ccc2nc(C)sc2c1", "outcome": "inactive"}, {"compound": "c1ccc(-c2nnc(-c3ccccc3)o2)cc1", "outcome": "inactive"}, {"compound": "COc1ccc(CSc2nnc(C)n2N)cc1", "outcome": "inactive"}, {"compound": "CCn1cc(C(=O)NCc2ccco2)c(=O)c2cc(S(=O)(=O)N3CC(C)CC(C)C3)ccc21", "note": "(stereo unspecified)", "outcome": "inactive"}, {"compound": "CC(C)(C)C(=O)/C(=C\\c1ccc([N+](=O)[O-])cc1)n1cncn1", "outcome": "active"}, {"compound": "COc1ccc(NC(=O)c2nc3nccc(C)n3n2)cn1", "outcome": "inactive"}, {"compound": "COc1ccc(CNC(=O)CCCCCn2c(SCC#N)nc3cc4c(cc3c2=O)OCO4)cc1", "outcome": "inactive"}, {"compound": "Cc1c(C(=O)Nc2ccncc2)oc2ccccc12", "outcome": "inactive"}, {"compound": "O=C(Cn1cnc2c(nnn2Cc2ccc(F)cc2)c1=O)OCc1ccccc1", "outcome": "inactive"}, {"compound": "C=CCn1c(SCc2cc(=O)n3ccsc3n2)nc2scc(C3CC3)c2c1=O", "outcome": "inactive"}, {"compound": "COc1ccc(C(=O)Nc2cccc(C)c2)cc1", "outcome": "inactive"}, {"compound": "COC(=O)[C@@H]1C[C@@H]2CC[C@@H](O)C[C@@H]2N1Cc1ccc(Cl)cc1", "outcome": "inactive"}, {"compound": "CCCNC(=O)c1ccc(-c2nc3ccccc3s2)s1", "outcome": "inactive"}, {"compound": "COCCn1nnnc1CN1CCC(C)CC1", "outcome": "inactive"}, {"compound": "CCc1nnc(NC(=O)c2c(OC)cccc2OC)s1", "outcome": "inactive"}, {"compound": "COc1ccc(OC)c(S(=O)(=O)NCCO)c1", "outcome": "inactive"}, {"compound": "Cc1ccc(C)c(C(=O)CN2C(=O)c3ccccc3S2(=O)=O)c1", "outcome": "inactive"}, {"compound": "Clc1ccc(-c2nnc(SCc3ccon3)o2)c(Cl)c1", "outcome": "active"}, {"compound": "O=C1/C(=C\\c2ccc3ccccc3c2)CCCc2ccccc21", "outcome": "inactive"}, {"compound": "c1ccc(Nc2ccccn2)cc1", "outcome": "inactive"}, {"compound": "Cc1cc(C)n(CC(O)Cn2ccc3ccccc32)n1", "note": "(stereo unspecified)", "outcome": "inactive"}, {"compound": "CC(C)CC(=O)Nc1cc2nn(-c3ccccc3)nc2cc1Cl", "outcome": "inactive"}, {"compound": "COc1cc(Nc2cc(C)nc3ncnn23)cc(OC)c1OC", "outcome": "inactive"}, {"compound": "CCOc1ccccc1C(=O)Nc1nnc(CC)s1", "outcome": "inactive"}, {"compound": "Cc1ccc(-n2ncc3c(=O)[nH]c(SCC(=O)N4CCC(C)CC4)nc32)cc1C", "outcome": "inactive"}, {"compound": "CC(C(=O)NC(=O)NC1CCCCC1)N1CCN(c2ccccn2)CC1", "note": "(stereo unspecified)", "outcome": "inactive"}, {"compound": "O=C(Nc1ccc(NC(=O)C2CCCCC2)cn1)c1ccco1", "outcome": "active"}, {"compound": "COc1ccc(Cn2c3nc4ccccc4nc3c3c(=O)n(Cc4ccco4)c(C)nc32)cc1", "outcome": "inactive"}, {"compound": "CCN(Cc1ccccc1)S(=O)(=O)c1ccc2oc(C(=O)O)c(C)c2c1", "outcome": "inactive"}, {"compound": "COc1ccc(/C=N/n2cnnc2SCc2ccccc2)cc1", "outcome": "inactive"}, {"compound": "CCN(CC)CCCNC(=O)c1[nH]c(C)c(C(=O)NC2CCCCC2)c1C", "outcome": "inactive"}, {"compound": "Cc1cc(NC(=O)CCCC(=O)Nc2ccc(F)cc2)no1", "outcome": "inactive"}, {"compound": "O=S(=O)(NCCOCC(F)(F)C(F)F)c1ccc2oc3ccccc3c2c1", "outcome": "inactive"}, {"compound": "OCCN1CCN(Cc2cc(Cl)c3cccnc3c2O)CC1", "outcome": "inactive"}, {"compound": "Cc1sc2nc(CSc3nnc(Cc4cccs4)n3C3CCCCC3)[nH]c(=O)c2c1C", "outcome": "inactive"}, {"compound": "COc1cccc(C(=O)/C=C/Nc2cc(C)ccc2O)c1", "outcome": "inactive"}, {"compound": "COc1ccc(N/C=C(\\C#N)c2ccc(OCCCF)cc2)cc1", "outcome": "inactive"}, {"compound": "CC(C)CCn1c(N)c(S(=O)(=O)c2cccs2)c2nc3ccccc3nc21", "outcome": "active"}, {"compound": "Cc1ccc(NC2=NCCC2)cc1Cl", "outcome": "inactive"}, {"compound": "Cc1ccc(N/C=C/C(=O)c2ccc(C)cc2)cc1", "outcome": "inactive"}, {"compound": "CCc1c(C)nc2ncnn2c1N1CCCC(C(=O)Nc2ccc(NC(C)=O)cc2)C1", "note": "(stereo unspecified)", "outcome": "inactive"}, {"compound": "O=C(O)c1cc(/C=N\\O)ccc1OCc1ccccc1", "outcome": "inactive"}, {"compound": "O=C(NCc1ccc(F)cc1)C1CCC(=O)N1CCc1ccccc1", "note": "(stereo unspecified)", "outcome": "inactive"}, {"compound": "Cc1nn2c(C(F)(F)F)cc(-c3ccc(Cl)cc3)nc2c1C(=O)N1CCOCC1", "outcome": "inactive"}, {"compound": "CN(C)c1ccc(C(=O)C(O)c2ccccc2)cc1", "note": "(stereo unspecified)", "outcome": "inactive"}, {"compound": "CCC1=C2CC[C@H]3C(=O)N(c4ccccc4)C(=O)[C@H]3[C@H]2[C@@]2(Cc3ccccc3)C(=O)N(CC(=O)OC)C(=O)N2C1=O", "outcome": "inactive"}, {"compound": "O=C1c2ccccc2C(=O)C1c1ccc2ccccc2n1", "outcome": "active"}, {"compound": "Cc1ccc(C)c(N(CC(=O)NC2CCCCC2)C(=O)CCC(=O)Nc2ccccn2)c1", "outcome": "inactive"}, {"compound": "O=C(Nc1ccc(N2CCCC2)cc1)c1cccc(F)c1", "outcome": "active"}, {"compound": "CC1C=CC(C)C(C(=O)O)C1C(=O)O", "note": "(stereo unspecified)", "outcome": "inactive"}, {"compound": "COCCOC(=O)C1=C(C)NC2=C(C(=O)CCC2)C1c1cc2c(cc1Br)OCO2", "note": "(stereo unspecified)", "outcome": "inactive"}, {"compound": "c1coc(CN2CN=C(Nc3nc4ccccc4s3)NC2)c1", "outcome": "inactive"}, {"compound": "CCOc1ccccc1OCCCC(=O)Nc1ccc(OC)nc1", "outcome": "inactive"}, {"compound": "O=C(C1CCCN(Cc2ccccc2Br)C1)N1CCCCC1", "note": "(stereo unspecified)", "outcome": "inactive"}, {"compound": "O=C(Nc1nnc(C(F)(F)F)s1)C1COc2ccccc2O1", "note": "(stereo unspecified)", "outcome": "inactive"}, {"compound": "COc1ccc(OC(C)C(=O)N2CC(C)OC(C)C2)cc1", "note": "(stereo unspecified)", "outcome": "inactive"}, {"compound": "CCOC(=O)c1ccc(N=CC2=C(O)CC(c3ccco3)CC2=O)cc1", "note": "(stereo unspecified)", "outcome": "inactive"}, {"compound": "COc1ccc(NS(=O)(=O)c2cc(C)ccc2C)cc1", "outcome": "inactive"}, {"compound": "CCOC(=O)c1c(C)sc2c1N(C(=O)CCl)c1cc(Cl)ccc1S2", "outcome": "active"}, {"compound": "CCSc1n[nH]c2nc3c(c(=O)n12)C1(CCCC1)Cc1ccccc1-3", "outcome": "inactive"}, {"compound": "Cc1nc2ccc3nc(NC(=O)c4ccc5c(c4)OCCO5)sc3c2s1", "outcome": "inactive"}, {"compound": "CCOc1ccc(-c2nnc3n2N=C(c2ccc(OC)cc2)CS3)cc1", "outcome": "inactive"}, {"compound": "c1ccc(Cn2nnc3c(N4CCOCC4)ncnc32)cc1", "outcome": "inactive"}, {"compound": "O=C(c1cccs1)c1no[n+]([O-])c1C(=O)c1cccs1", "outcome": "active"}, {"compound": "C=CCNc1sc(C(=O)c2ccc(Br)s2)c(N)c1C#N", "outcome": "inactive"}, {"compound": "CC(C)c1nnc(NC(=O)c2sc3ccccc3c2Cl)s1", "outcome": "inactive"}, {"compound": "CCOC(=O)c1n[nH]c2ccccc12", "outcome": "inactive"}, {"compound": "CCOC(=O)c1c(C)oc2c(F)c(F)c(F)c(F)c2c1=O", "outcome": "active"}, {"compound": "Cc1ccc2[nH]c(C(=O)O)c(-c3ccccc3)c2c1", "outcome": "inactive"}, {"compound": "C=CCn1c(SCC(=O)c2ccccc2)nnc1-c1cc2ccccc2o1", "outcome": "inactive"}, {"compound": "CCOCCCn1c(SCC(=O)NC(C)(C)C)nc2ccccc2c1=O", "outcome": "inactive"}, {"compound": "O=C(O)c1n[nH]c2c1CCCCC2", "outcome": "inactive"}, {"compound": "COCCn1c(C)cc(C(=O)COC(=O)c2ccc(-n3nc(C)cc3C)cc2)c1C", "outcome": "inactive"}, {"compound": "C=CCn1c(C)cc(C(=O)CSc2nc3ccccc3c(=O)[nH]2)c1C", "outcome": "inactive"}, {"compound": "Cc1cccnc1NC(=O)C1CCN(S(=O)(=O)c2cccs2)CC1", "outcome": "inactive"}, {"compound": "Nc1ccc(-c2cnc(-c3ccc(N)cc3)nc2)cc1", "outcome": "inactive"}, {"compound": "CCOC(=O)c1cnc(C(C)(C)C)[nH]c1=O", "outcome": "inactive"}, {"compound": "O=C(CCCSc1nnc(-c2cccs2)n1CC1CCCO1)c1ccccc1", "note": "(stereo unspecified)", "outcome": "inactive"}, {"compound": "Cc1nn(C)c(C)c1CN(C)C(=O)c1cc2n(n1)C(C(F)(F)F)CC(c1cccs1)N2", "note": "(stereo unspecified)", "outcome": "inactive"}, {"compound": "COc1ccc(Nc2nc(N3CCCC3)c3ccccc3n2)cc1", "outcome": "inactive"}, {"compound": "Cc1ccc2nc(-c3ccccc3)cn2c1", "outcome": "active"}, {"compound": "COC(=O)C1=C(C)N(CCCC(=O)O)C(=O)NC1c1ccccc1Cl", "note": "(stereo unspecified)", "outcome": "inactive"}, {"compound": "CCOC(=O)c1nn(-c2ccc3c(c2)CCN3C(C)=O)cc1O", "outcome": "active"}, {"compound": "CCOc1ccc(Br)cc1/C(C)=N\\NC1=NCCN1", "outcome": "inactive"}, {"compound": "O=C(c1ccc2snnc2c1)N1CCOCC1", "outcome": "inactive"}, {"compound": "Cc1cc(NC(=O)c2ccccc2)sc1C", "outcome": "inactive"}, {"compound": "Cc1cccc(NC(=O)CCc2ccc(C)o2)c1", "outcome": "inactive"}, {"compound": "CCN1CCN(C(=O)c2ccc(Cl)c(S(=O)(=O)N3CCOCC3)c2)CC1", "outcome": "inactive"}, {"compound": "O=C(CSc1nnc(-c2ccc3c(c2)OCCO3)o1)N1CCCC1", "outcome": "inactive"}, {"compound": "CS(=O)(=O)N(Cc1ccccc1)c1ccccc1C(=O)N1CCN(c2ccccc2)CC1", "outcome": "inactive"}, {"compound": "COC(=O)c1[nH]c2c(c1C)C(=O)CC(c1cccs1)C2", "note": "(stereo unspecified)", "outcome": "inactive"}, {"compound": "Cc1cc(=O)oc2cc(OCC(=O)Nc3nnc(C(C)C)s3)ccc12", "outcome": "inactive"}, {"compound": "CC1(C)CC(=O)N(c2ccccc2)C1(C)O", "note": "(stereo unspecified)", "outcome": "inactive"}, {"compound": "COc1ccc(NC(=O)NCCCN2CCc3ccccc3C2)cc1", "outcome": "inactive"}, {"compound": "O=C(CSc1nnc(-c2ccccc2)n1Cc1ccco1)Nc1ccc(S(=O)(=O)N2CCCC2)cc1", "outcome": "inactive"}, {"compound": "CCOC(=O)C(C)Oc1cccc2c(=O)n(CC(=O)N3CCc4ccccc43)ccc12", "note": "(stereo unspecified)", "outcome": "inactive"}, {"compound": "Cc1c(N/C=C/C(=O)c2ccc(Cl)cc2)c(=O)n(-c2ccccc2)n1C", "outcome": "inactive"}, {"compound": "CN(C)S(=O)(=O)c1ccc(C(=O)OCC(=O)NC(=O)NCc2ccccc2)cc1", "outcome": "inactive"}, {"compound": "CN1CCN(C2=C(Cl)C(=O)C(c3cnc(N4CCCCC4)s3)=C(Cl)C2=O)CC1", "outcome": "inactive"}, {"compound": "Cn1c(=O)c2c(nc(CN3CCN(c4ccccc4)CC3)n2CCCc2ccccc2)n(C)c1=O", "outcome": "inactive"}, {"compound": "COc1ccc(-c2cc(N)n(S(=O)(=O)c3c(F)c(F)c(F)c(F)c3F)n2)cc1OC", "outcome": "active"}, {"compound": "Cc1nc2sc(C(c3cccs3)N3CCN(c4ccccc4)CC3)c(O)n2n1", "note": "(stereo unspecified)", "outcome": "inactive"}, {"compound": "COc1ccc2sc(NC(C)=O)nc2c1", "outcome": "inactive"}, {"compound": "O=C(CN(CC1CCCO1)C(=O)CCC(=O)Nc1nccs1)NCc1ccc2c(c1)OCO2", "note": "(stereo unspecified)", "outcome": "inactive"}, {"compound": "COc1cc(C2CC(=O)c3c([nH]c(C(=O)OCCOC(C)C)c3C)C2)cc(OC)c1OC", "note": "(stereo unspecified)", "outcome": "inactive"}, {"compound": "CCOC(=O)c1[nH]c(C)c(C(=O)NCCCOC(C)C)c1C", "outcome": "inactive"}]}]}
